Binding signal data for 40 sequences are collected here from paper PMC7862700, “An all-to-all approach to the identification of sequence-specific readers for epigenetic DNA modifications on cytosine”.

The target in the test is T1, ELF5 (Homo sapiens, UniProt Q9UKW6-2 1-255).
T1 sequence: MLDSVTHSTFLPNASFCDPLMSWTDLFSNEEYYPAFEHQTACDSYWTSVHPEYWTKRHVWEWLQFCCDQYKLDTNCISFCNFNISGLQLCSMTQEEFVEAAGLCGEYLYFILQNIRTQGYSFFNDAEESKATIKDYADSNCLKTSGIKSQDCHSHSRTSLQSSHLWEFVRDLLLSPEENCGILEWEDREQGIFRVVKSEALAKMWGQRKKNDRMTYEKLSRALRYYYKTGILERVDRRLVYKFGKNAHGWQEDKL
Description: DAPPL (digital affinity profiling via proximity ligation, sequencing); 10 mM Tris-HCl pH 7.5, 50 mM NaCl, 1 mM DTT, 4% glycerol, room temperature, 30 min; GST-TFs on glutathione beads, 16-mer random dsDNA library, 0.1% formaldehyde crosslink after washing; high values mean tight binding. The following applies: protein: recombinant; tags: N-terminal GST; dsDNA, one strand shown. The essentials: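 After expression in yeast as GST fusions, human transcription factors were bound to glutathione beads, DNA-barcoded and mixed with a tag-only sample. The pools were incubated with 200 nmole of a 16-mer random double-stranded DNA library in Tris/NaCl/DTT/glycerol buffer (30 min, room temperature), washed and crosslinked with 0.1% formaldehyde. Proximity ligation with BsaI/T4 ligase ran for 1 h at 37 °C, before PCR amplification and sequencing on an Illumina NextSeq500. Binding signal is a hexamer's read frequency for a factor divided by its frequency for the tag-only sample.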
As to ACAATG, the binding signal is 1.08 fold enrichment (6-mer frequency, TF over GST control).

As to AATAAC, the binding signal is 1.31 fold enrichment (6-mer frequency, TF over GST control).

With GCGTCC, the binding signal was 1.25 fold enrichment (6-mer frequency, TF over GST control). In the case of ATTATC, the binding signal is 1.31 fold enrichment (6-mer frequency, TF over GST control). Turning to CGCCTC, the binding signal is 1.43 fold enrichment (6-mer frequency, TF over GST control).

Turning to TCTCAA, the binding signal was 1.15 fold enrichment (6-mer frequency, TF over GST control). Consider GATATG, for which the binding signal was 1.14 fold enrichment (6-mer frequency, TF over GST control). CGTCAC: the binding signal was 1.16 fold enrichment (6-mer frequency, TF over GST control). Then TGTTAC, with 1.43 fold enrichment (6-mer frequency, TF over GST control); and CCCGGA, with 3.77 fold enrichment (6-mer frequency, TF over GST control); and AAGGTA, with 1.06 fold enrichment (6-mer frequency, TF over GST control). Then CATGAT, with 1.1 fold enrichment (6-mer frequency, TF over GST control); and GTAATC, with 1.18 fold enrichment (6-mer frequency, TF over GST control). With TTTAAT, the binding signal was 1.28 fold enrichment (6-mer frequency, TF over GST control). CTCTCC: the binding signal is 1.37 fold enrichment (6-mer frequency, TF over GST control). With AAGAAT, the binding signal is 1.15 fold enrichment (6-mer frequency, TF over GST control). Then GTTTCA, with 1.35 fold enrichment (6-mer frequency, TF over GST control).

CACTTC: the binding signal is 4.43 fold enrichment (6-mer frequency, TF over GST control). In the case of CTCAAA, the binding signal is 1.16 fold enrichment (6-mer frequency, TF over GST control). Take CCCGGC: the binding signal is 1.14 fold enrichment (6-mer frequency, TF over GST control). The value for CCGCAA was 1.39 fold enrichment (6-mer frequency, TF over GST control); that for AAGTTG was 1.17 fold enrichment (6-mer frequency, TF over GST control); that for GTCCCG was 1.23 fold enrichment (6-mer frequency, TF over GST control). TATCTG: the binding signal was 1.14 fold enrichment (6-mer frequency, TF over GST control). As to TTCCCT, the binding signal was 2.49 fold enrichment (6-mer frequency, TF over GST control). Consider TATGCA, for which the binding signal was 1.23 fold enrichment (6-mer frequency, TF over GST control). For AAAGGG, the binding signal was 1.19 fold enrichment (6-mer frequency, TF over GST control).

Regarding TAGCAT, the binding signal was 1.01 fold enrichment (6-mer frequency, TF over GST control). As for TGCACT, the binding signal was 1.29 fold enrichment (6-mer frequency, TF over GST control).

In the case of CCGACA, the binding signal was 1.25 fold enrichment (6-mer frequency, TF over GST control).

For the sequence CTTACA, the binding signal was 1.35 fold enrichment (6-mer frequency, TF over GST control). The value for GCTCAT was 1.19 fold enrichment (6-mer frequency, TF over GST control); that for TGCTAC was 1.17 fold enrichment (6-mer frequency, TF over GST control).

With CCGGCC, the binding signal was 1.22 fold enrichment (6-mer frequency, TF over GST control). Turning to GAAGCT, the binding signal was 1.71 fold enrichment (6-mer frequency, TF over GST control). In the case of GCGACC, the binding signal is 1.1 fold enrichment (6-mer frequency, TF over GST control). ATGGCT: the binding signal was 1.25 fold enrichment (6-mer frequency, TF over GST control).

On to CATCAC, for which the binding signal is 1.11 fold enrichment (6-mer frequency, TF over GST control). As for CGTTCA, the binding signal was 1.08 fold enrichment (6-mer frequency, TF over GST control). With ATATTC, the binding signal is 1.31 fold enrichment (6-mer frequency, TF over GST control).
